“And” between values parts separate entries of the source, which are not always exact repeats. Identical values can stand only once. Screen size: about 5,500 compounds; about 2,000 (36%) were called active. Roughly 18% stayed inconclusive and do not appear here. Rule as the data show it: active = normalized growth mostly below about 0.91 (no sharp cut-off); inconclusive = no clear call, values can overlap the other calls; inactive = mostly above about 0.92. The list shows a part of the results.
Assay: chemical genetic growth profiling, strain panel (AID 1159580);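 also: tested at 20 µM; growth read once vehicle control cultures reached saturation at 30 °C; 1 = growth at the plate median or of vehicle wells; lower values mean less growth of the strain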
Settings: growth OD

Measured: normalized growth

O=C1NCC2(CCN(CCc3ccccc3)CC2)O1
inactive: S. cerevisiae deletion strains, locus YKL009W, strain mrt4, hits give low values 0.986 | S. cerevisiae deletion strains, locus YKL068W, hits give low values 0.995 | S. cerevisiae deletion strains, locus YKL085W, strain MDH1 (second series), hits give low values 0.995 | S. cerevisiae deletion strains, locus YKL085W, strain MDH1, hits give low values 0.995 | S. cerevisiae deletion strains, locus YKL160W, strain elf1, hits give low values 0.97 | S. cerevisiae deletion strains, locus YKL190W, strain CNB1, hits give low values 1 | S. cerevisiae deletion strains, locus YKR001C, strain vps1, hits give low values 0.999 | S. cerevisiae deletion strains, locus YKR026C, strain gcn3, hits give low values 0.939 | S. cerevisiae deletion strains, locus YKR091W, strain srl3, hits give low values 1.01 | S. cerevisiae deletion strains, locus YLL001W, strain dnm1, hits give low values 0.945 | S. cerevisiae deletion strains, locus YLL026W, hits give low values 1 | S. cerevisiae deletion strains, locus YLL041C, strain sdh2, hits give low values 0.999 | S. cerevisiae deletion strains, locus YLR027C, strain aat2, hits give low values 0.995 | S. cerevisiae deletion strains, locus YLR039C, strain RIC1, hits give low values 1 | S. cerevisiae deletion strains, locus YLR058C, strain SHM2, hits give low values 1.01 | S. cerevisiae deletion strains, locus YLR102C, strain apc9, hits give low values 0.999 | S. cerevisiae deletion strains, locus YLR113W, strain HOG1, hits give low values 0.964 | S. cerevisiae deletion strains, locus YLR221C, strain rsa3, hits give low values 1 | S. cerevisiae deletion strains, locus YLR258W, strain gsy2, hits give low values 1 | S. cerevisiae deletion strains, locus YLR262C, strain YPT6 (second series), hits give low values 0.981 | S. cerevisiae deletion strains, locus YLR262C, strain YPT6, hits give low values 0.968 | S. cerevisiae deletion strains, locus YLR268W, strain sec22, hits give low values 1.04 | S. cerevisiae deletion strains, locus YLR320W, strain mms22, hits give low values 1.02 | S. cerevisiae deletion strains, locus YLR330W, strain CHS5, hits give low values 1.01 | S. cerevisiae deletion strains, locus YLR342W, strain FKS1 (second series), hits give low values 1.01 | S. cerevisiae deletion strains, locus YLR342W, strain FKS1, hits give low values 0.994 | S. cerevisiae deletion strains, locus YLR357W, strain rsc2, hits give low values 0.981 | S. cerevisiae deletion strains, locus YLR370C, strain arc18, hits give low values 0.989 | S. cerevisiae deletion strains, locus YLR371W, strain rom2, hits give low values 1.01 | S. cerevisiae deletion strains, locus YLR384C, strain iki3, hits give low values 0.988 | S. cerevisiae deletion strains, locus YLR418C, strain cdc73, hits give low values 0.981 | S. cerevisiae deletion strains, locus YML016C, strain PPZ1, hits give low values 1 | S. cerevisiae deletion strains, locus YML032C, strain rad52, hits give low values 1.02 | S. cerevisiae deletion strains, locus YML120C, strain ndi1, hits give low values 0.984 | S. cerevisiae deletion strains, locus YML124C, strain tub3, hits give low values 0.996 | S. cerevisiae deletion strains, locus YMR058W, strain fet3, hits give low values 0.979 | S. cerevisiae deletion strains, locus YMR078C, strain ctf18, hits give low values 1 | S. cerevisiae deletion strains, locus YMR125W, strain sto1, hits give low values 0.97 | S. cerevisiae deletion strains, locus YMR129W, hits give low values 0.98 | S. cerevisiae deletion strains, locus YMR205C, strain PFK2, hits give low values 1.01 | S. cerevisiae deletion strains, locus YMR223W, strain ubp8, hits give low values 0.978 | S. cerevisiae deletion strains, locus YMR231W, strain pep5, hits give low values 0.994 | S. cerevisiae deletion strains, locus YMR263W, strain SAP30, hits give low values 1.02 and 1 | S. cerevisiae deletion strains, locus YMR307W, strain GAS1, hits give low values 0.884 | S. cerevisiae deletion strains, locus YNL067W, strain RPL9B, hits give low values 1.02 | S. cerevisiae deletion strains, locus YNL071W, strain lat1, hits give low values 1.01 | S. cerevisiae deletion strains, locus YNL128W, strain TEP1, hits give low values 1.02 | S. cerevisiae deletion strains, locus YNL153C, strain GIM3, hits give low values 1.02 and 1.04 | S. cerevisiae deletion strains, locus YNL175C, strain NOP13, hits give low values 1.01 | S. cerevisiae deletion strains, locus YNL183C, strain NPR1, hits give low values 0.904 | S. cerevisiae deletion strains, locus YNL197C, strain WHI3, hits give low values 0.992 | S. cerevisiae deletion strains, locus YNL209W, strain ssb2, hits give low values 0.998 | S. cerevisiae deletion strains, locus YNL224C, strain SQS1, hits give low values 0.995 | S. cerevisiae deletion strains, locus YNL233W, strain BNI4, hits give low values 1.02 | S. cerevisiae deletion strains, locus YNL248C, strain rpa49, hits give low values 1.01 | S. cerevisiae deletion strains, locus YNL250W, strain rad50, hits give low values 1 | S. cerevisiae deletion strains, locus YNL271C, strain bni1, hits give low values 1.01 | S. cerevisiae deletion strains, locus YNL298W, strain CLA4, hits give low values 0.989 | S. cerevisiae deletion strains, locus YNL307C, strain MCK1, hits give low values 1.01 | S. cerevisiae deletion strains, locus YNL322C, strain KRE1 (second series), hits give low values 0.999 | S. cerevisiae deletion strains, locus YNL322C, strain KRE1, hits give low values 1 and 1.01 | S. cerevisiae deletion strains, locus YNR049C, strain mso1, hits give low values 0.987 | S. cerevisiae deletion strains, locus YNR052C, strain pop2, hits give low values 1 | S. cerevisiae deletion strains, locus YOL006C, strain TOP1, hits give low values 1.07 | S. cerevisiae deletion strains, locus YOL012C, strain htz1 0.911 | S. cerevisiae deletion strains, locus YOL147C, strain pex11, hits give low values 0.996 | S. cerevisiae deletion strains, locus YOR001W, strain rrp6, hits give low values 0.985 | S. cerevisiae deletion strains, locus YOR061W, strain CKA2, hits give low values 1.01 | S. cerevisiae deletion strains, locus YOR069W, strain VPS5, hits give low values 0.99 | S. cerevisiae deletion strains, locus YOR070C, strain gyp1, hits give low values 1 | S. cerevisiae deletion strains, locus YOR080W, strain dia2, hits give low values 0.988 | S. cerevisiae deletion strains, locus YOR083W, strain WHI5 (second series), hits give low values 1 | S. cerevisiae deletion strains, locus YOR083W, strain WHI5, hits give low values 0.988 | S. cerevisiae deletion strains, locus YOR106W, strain vam3, hits give low values 0.979 | S. cerevisiae deletion strains, locus YOR136W, strain idh2, hits give low values 0.988 | S. cerevisiae deletion strains, locus YOR144C, strain elg1, hits give low values 1 | S. cerevisiae deletion strains, locus YOR184W, strain ser1, hits give low values 0.993 | S. cerevisiae deletion strains, locus YOR231W, strain MKK1, hits give low values 0.979 | S. cerevisiae deletion strains, locus YOR265W, strain rbl2, hits give low values 0.999 | S. cerevisiae deletion strains, locus YOR270C, strain vph1, hits give low values 0.975 | S. cerevisiae deletion strains, locus YOR290C, strain snf2, hits give low values 1 | S. cerevisiae deletion strains, locus YOR316C, strain cot1, hits give low values 0.999 | S. cerevisiae deletion strains, locus YPL051W, strain arl3, hits give low values 0.995 | S. cerevisiae deletion strains, locus YPL055C, strain LGE1, hits give low values 0.993 and 1 | S. cerevisiae deletion strains, locus YPL078C, strain atp4, hits give low values 0.991 | S. cerevisiae deletion strains, locus YPL106C, strain sse1, hits give low values 1 | S. cerevisiae deletion strains, locus YPL240C, strain hsp82, hits give low values 0.986 | S. cerevisiae deletion strains, locus YPL241C, strain CIN2, hits give low values 1.01 | S. cerevisiae deletion strains, locus YPL256C, strain CLN2, hits give low values 0.986 | S. cerevisiae deletion strains, locus YPR119W, strain clb2, hits give low values 1 | S. cerevisiae deletion strains, locus YPR141C, strain kar3, hits give low values 0.997 | S. cerevisiae deletion strains, locus YPR163C, strain tif3, hits give low values 1.01 | S. cerevisiae deletion strains, locus YPR167C, strain met16, hits give low values 1 | S. cerevisiae deletion strains, strain wtn01, hits give low values 0.997 | S. cerevisiae strains, strain wild type, hits give low values 1.01

From PubChem BioAssay AID1159580 (chemical genetic matrix, 2015)
